Bioassay records deposited in PubChem by Sanford-Burnham Center for Chemical Genomics.
Shown are actives, neighbours in structure and some others; about 2.6% of the full set was active somewhere.
PABP polyA inh: PABP-poly(A) binding inhibition. PABP-poly(A) RNA binding, fluorescence polarization. calls only at 35 µM. 290,000 compounds, 1% hits;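 further: calls also rest on retests at 20 µM and on dose response follow-up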
Target sequence (P11940 whole entry, looked up): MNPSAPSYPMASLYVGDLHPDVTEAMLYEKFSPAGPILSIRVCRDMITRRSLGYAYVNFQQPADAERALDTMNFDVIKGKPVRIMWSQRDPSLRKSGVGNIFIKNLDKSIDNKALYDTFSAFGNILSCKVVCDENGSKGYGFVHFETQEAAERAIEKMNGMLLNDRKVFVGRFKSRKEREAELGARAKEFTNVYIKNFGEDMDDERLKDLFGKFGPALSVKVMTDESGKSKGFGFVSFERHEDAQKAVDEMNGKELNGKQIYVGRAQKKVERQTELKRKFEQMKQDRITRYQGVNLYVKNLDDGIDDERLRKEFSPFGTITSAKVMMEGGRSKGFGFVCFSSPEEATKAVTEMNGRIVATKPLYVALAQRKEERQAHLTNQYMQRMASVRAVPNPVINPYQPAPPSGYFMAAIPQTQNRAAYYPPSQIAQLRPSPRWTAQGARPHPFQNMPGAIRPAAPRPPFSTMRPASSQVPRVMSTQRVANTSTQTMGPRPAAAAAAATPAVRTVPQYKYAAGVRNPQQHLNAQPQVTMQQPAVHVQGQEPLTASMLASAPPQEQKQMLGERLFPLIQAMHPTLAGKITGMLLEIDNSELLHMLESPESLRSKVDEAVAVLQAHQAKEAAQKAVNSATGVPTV
eIF4H inh: inhibitors of RNA binding by human eIF4H. inhibition, % at 35 µM. eIF4H fluorescence polarization binding assay. Q15056. 290,000 compounds, 0.94% hits;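 further: calls also rest on retests at 20 µM and on dose response follow-up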
A3A deaminase: human APOBEC3A DNA deaminase inhibition; 330,000 compounds, 0.41% hits; P31941; AID 493011; inhibition, % at 20 µM; recombinant A3A, FAM/TAMRA ssDNA deamination fluorescence;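 active means at least 40% inhibition at 20 µM here, with at most 30% in a related deaminase screen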;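 further: plate controls were A3A with DMSO for no effect and wells lacking A3A enzyme for full effect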
PHOSPHO1 inh: PHOSPHO1 (human) inhibition | recombinant PHOSPHO1, absorbance phosphatase assay | AID 1565 | 290,000 compounds, 1.1% hits | Q8TCT1 | inhibition, % at 13.3 µM; in the data active means inhibition above about 60%
MLLE-PAM2 inh: inhibitors of microRNA-mediated deadenylation, human PABP1 MLLE binding. P11940. GST-MLLE / FITC-PAM2 fluorescence polarization. inhibition, % at 20 µM. 360,000 compounds, 0.36% hits. AID 588489; in the data active means inhibition above about 35%, passing the limit was not always enough;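 further: plate controls were DMSO wells with GST-MLLE for no effect and wells lacking GST-MLLE protein for full effect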
A3G deaminase: blocks human APOBEC3G single-stranded DNA deamination; Q9HC16; recombinant A3G, ssDNA deamination FAM/TAMRA fluorescence; inhibition, % at 20 µM; 330,000 compounds, 0.28% hits;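 active means inhibition of at least 40% at 20 µM, with no more than 30% in the related APOBEC3A deaminase screen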;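 further: plate controls were DMSO wells with A3G for no effect and wells lacking A3G enzyme for full effect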
Numbers without * were called inactive; i = inactive; ? = inconclusive; . = not tested or not shown; + = active, no number. Unless noted, how the calls were made is not given here.

SMILES	PABP polyA inh	eIF4H inh	A3A deaminase	PHOSPHO1 inh	MLLE-PAM2 inh	A3G deaminase
O=C(O)c1ccccc1Nc1cc(Cl)c2nonc2c1[N+](=O)[O-]	i	11	-1	.	42*	-4
COc1ccc(S(=O)(=O)N2CCN(c3ccccc3)CC2)cc1	i	-3	-2	60*	-4	-7
CN1CCN(C=NC2=NN(c3cccc(C(F)(F)F)c3)CC2)CC1	i	-15	-3	-23	-10	-7
Cc1nn(C(=O)N(C)C)c(C)c1CN1C(=O)c2ccccc2C1=O	i	-6	-4	24	1	-10
C[C@H](CO)N1C[C@H](C)[C@@H](CN(C)C(=O)Nc2ccc(C(F)(F)F)cc2)Oc2ccc(NC(=O)C3CCCCC3)cc2C1=O	.	.	1	.	5	3
C[C@H]1CN([C@@H](C)CO)S(=O)(=O)c2ccc(Br)cc2O[C@H]1CN(C)C(=O)Cc1ccccn1	.	.	.	.	10	.
COC(=O)c1[nH]c2ccc(C)cc2c1NC(=O)CN1CCN(Cc2ccccc2)CC1	i	-18	30	85*	-79	13
Clc1ccc(OCCSCc2nc3ccccc3[nH]2)cc1	i	4	-6	69*	-28	-12
O=c1[nH]c(Nc2ccc(F)cc2)cc2ccccc12	+	21	4	0	2	-10
O=C(O)c1ccc(N/N=C/c2ccc(-c3ccc(Cl)cc3Cl)o2)cc1	+	76	0	16	-5	-1
COc1ccccc1N1C(=O)CC(Sc2n[nH]c(-c3cccc(C)c3)n2)C1=O (centres undefined)	i	-5	-5	81*	30	31
O=C(c1ccc(Cl)cc1)N1CCCC(C(=O)N2CCc3ccccc3C2)C1 (centres undefined)	i	1	-5	60*	16	-7
Cc1ccc(Sc2cnc(N)nc2C)cc1	+	+	-4	48	2	-5
Cc1[nH]c2ccccc2c1NC(=O)CN1CCN(Cc2ccc3c(c2)OCO3)CC1	i	16	.	97*	.	.
Cc1cc(OCc2cc(C(=O)NCc3csc(C(C)C)n3)no2)cc(C)c1Cl	i	2	1	68*	2	1
COc1ccccc1C(CNC(=O)C(CCSC)NC(=O)c1ccccc1Cl)N1CCCC1 (centres undefined)	.	.	.	.	1	.
Cc1nnsc1C(=O)N/N=C/c1ccc(OC(F)(F)F)cc1	i	0	3	32	0	0
CCC1CCCCN1CC(=O)Nc1cc(OC)c(OC)cc1C#N (centres undefined)	i	-5	.	1	-7	.
CCOc1ccccc1NC(=O)C1=C(C)NC(=S)NC1c1cccs1 (centres undefined)	+	-2	.	9	-121	.
O=C(CSc1nnc(-c2cnccn2)n1Cc1ccco1)c1ccc2ccccc2c1	i	5	3	86*	-13	-8
CC[n+]1ccc(C[n+]2ccccc2)c2ccccc21	i	11	.	88*	-64	.
CC(C)(C)C1=CC=C(C(C)(C)C)C(=O)C1=O	i	-4	3	67*	.	4
CCOC(=O)CCSc1n[nH]c(=S)s1	i	-19	0	57	-38	23
COc1ccccc1/C=c1\sc2nc(-c3ccccc3OC)nn2c1=O	i	-10	-2	87*	12	-4
COc1ccc(/C=N/NC(=O)c2ccccc2O)cc1Cn1cc([N+](=O)[O-])cn1	i	4	-1	16	2	-3
SMILES	PABP polyA inh	eIF4H inh	A3A deaminase	PHOSPHO1 inh	MLLE-PAM2 inh	A3G deaminase
COc1cc(NC(=O)c2ccco2)c(OC)cc1NC(=O)CSc1ncc(-c2ccc(F)cc2)[nH]1	i	1	-3	74*	25	-7
Cc1cccc(OCC(=O)Nc2ccc3c(C)cc(=O)oc3c2)c1	+	78*	0	-4	-21	-5
O=C1NC(C(=O)O)=CC(c2ccc([N+](=O)[O-])cc2)N1 (centres undefined)	i	-3	-3	4	16	4
COC(=O)N1C(=O)[C@](c2ccsc2)(C(C)C)N1C(=O)OC	i	-6	-1	67*	16	-7
O=C(O)CN(c1ccccc1)C1SC(=O)NC1=O (centres undefined)	i	-1	-6	5	3	-6
CCC(c1nnc(SCC(=O)Nc2cc(C)on2)o1)N(C)C (centres undefined)	.	.	-2	.	16	-5
CC1CC(C)CN(CCCNC(=O)C2CCN(c3ncnc4c3sc3cccc(F)c34)CC2)C1 (centres undefined)	i	12	4	47	.	-4
O=c1c2cc(N3CCOCC3)ccc2[nH]c(=S)n1Cc1ccccn1	+	37*	0	0	-28	-2
COc1cc(NC(=O)c2cc(S(=O)(=O)N3CCc4ccccc43)cn2C)cc(OC)c1OC	i	1	-3	65*	-3	-3
CCN(CC)C(=O)Cn1cc(C(=O)C(=O)NCc2ccccn2)c2ccccc21	i	-4	-6	26	-3	-5
CCC(NC(=O)COC(=O)C1CC2CCCC(C1)C2=O)c1ccc(Br)cc1 (centres undefined)	.	.	2	.	-4	-9
COc1ccccc1CNC(=O)Cn1cccc1C(=O)c1ccccc1C	.	.	0	75*	2	0
O=C(NNC(=S)NC(=O)c1ccc(F)cc1)c1cccnc1	i	4	-2	-136	1	0
CCc1nn(C)c2c(=O)c(=O)c2n(C)[nH]1	+	99*	0	47	23	4
CC(=O)N1c2ccc(S(=O)(=O)N3CCCC3C(=O)Nc3ccc(C)cc3)cc2CC1C (centres undefined)	+	54	-3	28	3	-9
Cc1ccc(C)c(NC(=O)CSc2ccc(-c3ccco3)nn2)c1	i	36	2	-66	19	4
Cc1nnc(SCC(=O)N2CCN(S(=O)(=O)c3ccccc3)CC2)[nH]c1=O	i	6	0	-14	6	-6
N#Cc1c2n(c(=S)n(-c3ccccc3[N+](=O)[O-])c1=O)CCCCC2	i	6	0	-51	51*	-5
COc1cc(C(=O)N2CCC2(C)C(=O)NC(C)C)cc(OC)c1OC (centres undefined)	.	.	.	.	12	.
CC(=O)Nc1sc(N)nc1-c1ccccc1	i	-5	-2	80*	5	-7
COc1cccc(CN(CC2CCCO2)C(=O)c2cc3ccccc3oc2=O)c1 (centres undefined)	i	-13	0	30	-5	-9
CCC(Oc1ccccc1)C(=O)O/N=C(\N)c1ccc(OC)c(OC)c1 (centres undefined)	+	+	-4	1	-3	-2
O=C(O)C1CSC(c2ccncc2)N1 (centres undefined)	i	0	-5	10	38*	-5
Cc1cc(C(=O)CSc2nnc(N)s2)c(C)n1Cc1cccs1	+	77	1	-11	17	-4
CCn1c(=S)[nH]c2cc(S(=O)(=O)N3CCCCC3)ccc21	i	8	-4	51	-69	1
